From PubChem
Most compounds without a hit are left out; they make up all but 21% or so of the library.
Shiga toxin inh: Shiga toxin inhibition. 290,000 compounds, 9.2% hits. Vero cells, Shiga toxin protein synthesis inhibition reporter. inhibition, % at 38.7 µM. AID 2315; in the data active = inhibition mostly above about 28%, no sharp cut-off; inactive = mostly below about 43%
Pf growth 48h: P. falciparum growth inhibition at 48 hours (one generation). AID 504832. P. falciparum luciferase growth in erythrocytes, 48 h. Potency, µM (top dose mostly 28.7 µM), most hits filed as inhibitors. 310,000 compounds, 5.9% hits
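Firefly luciferase activity from engineered P. falciparum reports growth; inhibitors lower the luminescent signal. Cultures contained 2% hematocrit erythrocytes at 0.1% final parasitemia.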
Pf growth 96h: inhibits malaria parasite growth, 96 h | AID 504834 | 320,000 compounds, 6.9% hits | P. falciparum luciferase reporter growth, 96 h | Potency, µM (highest dose often 28.7 µM), usual class: inhibitors
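Two parasite generations (96 h, 37 C, 5% CO2) of compound exposure in infected erythrocytes (0.05% parasitemia, 2% hematocrit). Luciferase-reporter P. falciparum; decreased luminescence indicates inhibited growth, aimed at apicoplast-acting delayed death.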
NS1 function inh: influenza NS1 inhibition; 270,000 compounds, 0.4% hits; Potency, µM (doses to about 46.1 µM); AID 2326; calls by dose curve; also: actives are rising curves; nearly all actives have a fitted effect of over 50% in size
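Recovery from NS1-induced slow growth read by OD600 in budding yeast switched to galactose assay medium (pH 6.0, -URA) at 1:100 dilution. Compound 23 nl per well; the matching strain lacking NS1 serves as control.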
CHX counter: counter-screen hit for Shiga toxin inhibitors, cycloheximide | cell reporter, cycloheximide protein synthesis inhibition counterscreen | max response, % | 300,000 compounds, 12% hits | AID 2314; in the data active = max response mostly above about 13%, no sharp cut-off; inactive = mostly below about 14%; also: read at 38.3 µM for the half of the compounds with a filed dose
Each line names hits and unclear results; the compound was inactive in the other large screens. Unless noted, calls follow the shape of the dose curve; as a rule, active = well fitted inhibition curve with a large enough effect; inconclusive = small, poorly fitted or top-dose-only effect, or another doubt; inactive = no such curve, though single readings can be large or run the other way.

Cc1cnc(NC(=O)c2c(-c3ccccc3)noc2C)s1	none
Nn1cnc2scc(-c3ccco3)c2c1=O	none
COCCCN1C(=O)c2ccc(C(=O)Nc3ccc(OC)cc3)cc2C1=O	Pf growth 96h inconclusive, CHX counter 15 (no result: Pf growth 48h)
CCC(=O)Nc1ccc(C2C(=O)c3ccccc3C2=O)cc1	NS1 function inh inconclusive, CHX counter 25
CCOc1cccc(C(=O)NC(=S)Nc2cccnc2)c1	Shiga toxin inh 80.1, Pf growth 96h 2.62µM, CHX counter 38.1
Cc1ccccc1C[n+]1cccc2ccccc21	Pf growth 48h 0.37µM, Pf growth 96h inconclusive (no result: Shiga toxin inh, NS1 function inh, CHX counter)
O=C(NNC(=O)c1ccc(NC(=O)c2ccccc2)cc1)c1ccc(F)cc1	none
COC(=O)C(Sc1nc(C)cc(C)c1C#N)c1ccccc1 (configuration not stated)	none
Cc1cc(-c2ccc(C)c(S(=O)(=O)NCCCN3CCCCCC3)c2)on1	Pf growth 48h 15µM, Pf growth 96h inconclusive
CC(OC(=O)Cc1ccccc1F)C(=O)Nc1ccc(Cl)cn1 (configuration not stated)	none (no result: Shiga toxin inh, NS1 function inh, CHX counter)
COc1cccc(NC(=O)[C@H](Cc2ccccc2)NC(=O)[C@@H]2Cc3ccccc3CN2)c1	Pf growth 48h inconclusive, CHX counter 25.7
O=C(c1cc2sccc2n1Cc1ccccc1)N1CCCc2ccccc21	Shiga toxin inh 135.4, Pf growth 48h inconclusive, CHX counter 40.8 (no result: Pf growth 96h)
COc1ccc(OC)c(NC(=O)C(=O)NCCC2=CCCCC2)c1	none
C=CCn1c(Cc2cccs2)nnc1SC/C=C/c1ccccc1	Pf growth 48h inconclusive (no result: Pf growth 96h)
Cc1ccc(NC2CCCN(C(=O)c3ccc(F)cc3)C2)cc1C (configuration not stated)	none
COc1ccc(NC(=O)CSc2nnc(-c3cccnc3)o2)c(OC)c1	none (no result: Shiga toxin inh, NS1 function inh, CHX counter)
CCOCCCNc1ccc(-c2ccccc2)nn1	Shiga toxin inh 109.0, CHX counter 26.6
Cc1n[nH]c(C)c1S(=O)(=O)N1CCN(S(=O)(=O)c2ccccc2C#N)CC1	Pf growth 96h inconclusive (no result: Shiga toxin inh, NS1 function inh, CHX counter)
CCC(=O)Nc1ccc(C(=O)NNC(=O)Cc2ccccc2)cc1	none
CCOC(=O)COc1cc(N)c(Cl)cc1Cl	CHX counter 27 (no result: NS1 function inh)
COc1ccccc1NS(=O)(=O)c1cccc(C(=O)N2CCN(C/C=C/c3ccccc3)CC2)c1	Pf growth 48h 5.9µM, Pf growth 96h 8.3µM
COc1ccccc1NC(=O)C(C)Sc1nc2ccccc2c(=O)n1CC1CCCO1 (configuration not stated)	Pf growth 48h 10µM, Pf growth 96h inconclusive (no result: Shiga toxin inh, NS1 function inh, CHX counter)
COc1cc(OC)c(OC)cc1CNC(=O)c1ccc(S(=O)(=O)N2CC(C)OC(C)C2)cc1 (configuration not stated)	Pf growth 48h inconclusive, Pf growth 96h 10µM (no result: Shiga toxin inh, NS1 function inh, CHX counter)
CC(C)(C)c1ccc(C(=O)NNC(=O)CCC(=O)Nc2ccccc2)cc1	CHX counter 19.3
Cc1ccc(-c2nc(CSCC(=O)N3CCOCC3)c(C)o2)cc1	Shiga toxin inh 73, Pf growth 48h inconclusive
COc1ccc(NC(=S)N2CCC(c3ccc(C)cc3)C2)cc1 (configuration not stated)	CHX counter 14
CCN(CC)CCNC(=O)CCc1c(C)nc2c(c(C)nn2-c2ccc(C)cc2)c1C	Pf growth 48h inconclusive, Pf growth 96h inconclusive
O=C(Cn1c(CO)nc2ccccc21)NC1CCCCCC1	none (no result: NS1 function inh)
COc1ccc(/C=C/c2n[nH]c(=O)c(C#N)c2C)cc1	Pf growth 48h inconclusive
CC(C)CCn1c(SCC(=O)NC2CC2)nc2cc(Cl)ccc2c1=O	none (no result: Shiga toxin inh, NS1 function inh, CHX counter)
O=C(OCC(=O)c1c[nH]c2ccccc12)c1cc2ccccc2cc1O	NS1 function inh inconclusive
Cc1cc(OCC(=O)N2CCOCC2)cc2oc(=O)c3ccccc3c12	Shiga toxin inh 36, Pf growth 96h inconclusive, CHX counter 21
C=CCNC(=O)c1ccc2nc(-c3ccccc3)c(-c3ccccc3)nc2c1	Pf growth 48h inconclusive, Pf growth 96h inconclusive
Cc1ccc(NC2=CC(=O)C(=O)c3ccccc32)cc1	Shiga toxin inh 115, Pf growth 48h 0.52µM, Pf growth 96h 0.83µM, CHX counter 43
CCCCCc1cc(=O)oc2c(C(CCN3CCCC3)c3cc(OC)c(OC)c(OC)c3)c(OC)cc(OC)c12 (configuration not stated)	Pf growth 48h 2.62µM, Pf growth 96h 3.29µM
O=C(Nc1ccc(Cl)cn1)c1ccccc1F	Shiga toxin inh 88.0, CHX counter 32.4
CC1CCCCN1C(=O)COC(=O)c1cc(Cl)c2c(c1)OCO2 (configuration not stated)	none (no result: Shiga toxin inh, NS1 function inh, CHX counter)
CN(C(=O)COc1ccc(S(=O)(=O)N2CCOCC2)cc1[N+](=O)[O-])C1CCS(=O)(=O)C1 (configuration not stated)	none
Cc1nnc(NC(=O)CSc2nc3ccccc3[nH]2)s1	CHX counter 16.0 (no result: NS1 function inh)
CCC(C)N(CC(=O)Nc1cccc(C)c1C)C(=O)CCl (configuration not stated)	Pf growth 48h inconclusive, Pf growth 96h 3.7µM (no result: NS1 function inh)
O=S1(=O)CCN2C(c3cccc4ccccc34)=CSC2=N1	none (no result: NS1 function inh)
Nc1nonc1-c1nc2ccccc2n1CC(=O)NC1CCCC1	Pf growth 96h 10µM
O=C(c1ccccc1)c1ccc(Cn2cc(-c3ccccc3)nn2)cc1	Shiga toxin inh 57, CHX counter 24
CC(=O)Nc1ccc(C(=O)CSc2nnnn2C)cc1	none
Cc1nc(NC(=O)CCl)sc1C(=O)N(C)C	Pf growth 48h inconclusive
C/C(CC(=O)NC12CC3CC(CC(C3)C1)C2)=N\NC(=O)c1cnccn1	Pf growth 96h inconclusive (no result: NS1 function inh)
CCN(CC)c1ccc(/C=C(\C#N)c2ccccn2)cc1	CHX counter 35
COc1cccc(/C(C)=N/NS(=O)(=O)c2ccc(Cl)cc2)c1	Pf growth 96h inconclusive
Cc1ccc(/C=C/C(=O)c2ccccc(=O)c2O)cc1C	Shiga toxin inh 77, Pf growth 48h 8.3µM, Pf growth 96h 9.3µM, CHX counter 51
CCc1ccc(C(=O)NC(CCSC)C(=O)OC)cc1 (configuration not stated)	Pf growth 48h inconclusive, CHX counter 17 (no result: NS1 function inh)
CCC(=O)N1CCc2cc(Br)cc(S(=O)(=O)CCC(=O)N(C)c3cccc(C)c3)c21	Pf growth 48h 12µM, Pf growth 96h 5.2µM (no result: Shiga toxin inh, NS1 function inh, CHX counter)
CCCc1cc2c(=O)c(-c3ccc4c(c3)OCCO4)c(C)oc2cc1OS(C)(=O)=O	Pf growth 48h inconclusive, Pf growth 96h inconclusive
CC(=O)C1=C(C)NC(SCC(=O)c2cc(Cl)ccc2Cl)=C(C#N)C1c1ccco1 (configuration not stated)	Pf growth 48h 9.28µM, Pf growth 96h 9.28µM
COc1cccc(OC)c1NC(=O)CN1CCN(C)CC1	none (no result: Pf growth 48h)
COc1ccc(-n2c(SCC(=O)Nc3cc(C)on3)nc3c([nH]c4ccccc43)c2=O)cc1OC	Pf growth 48h 10µM, Pf growth 96h 6.6µM
CCN1CCN(Cc2nc3c(c(=O)n(C)c(=O)n3C)n2C(C)C(C)=O)CC1 (configuration not stated)	none (no result: Pf growth 96h)
CCOC(=O)c1nnn(CC(=O)N2N=C(c3cc(C)ccc3C)CC2c2ccc(OC)cc2)c1C(=O)OCC (configuration not stated)	Pf growth 48h 14.7µM, Pf growth 96h 9.28µM
Cc1ccc(-c2nc(N3CCOCC3)sc2C(=O)N2CCOCC2)cc1	Shiga toxin inh 24
CCCNC(=O)Cn1nc([N+](=O)[O-])c([N+](=O)[O-])c1C	Pf growth 48h inconclusive, Pf growth 96h inconclusive
O=C(Nc1ccc(Cl)cn1)Nc1ccccc1F	Shiga toxin inh 52.6
CCOC(=O)CN1CC23C=CC(O2)C(C(=O)Nc2cc(OC)ccc2OC)C3C1=O (configuration not stated)	Pf growth 96h inconclusive
C=C1CCN([C@H](C(=O)OCc2cccc(C)c2)C(C)C)S(=O)(=O)c2ccccc21	Pf growth 48h inconclusive, Pf growth 96h inconclusive
